Reference: PubChem BioAssay (EPA / NIEHS)
Inconclusive results are not listed. The source made the active and inactive calls. How the source made its calls: active means hit-call score of the fitted dose curve at least 0.9, where 1 is the maximum; inconclusive means response in the unintended direction; inactive means score below 0.9.

assay: ATG_M_06_TRANS: Attagene TRANS-FACTORIAL HepG2 Assay for M06 Transcription Factor (Internal Marker) (AID 2282983); conditions: HepG2 Attagene TRANS M06 internal marker reporter
Procedure: ATG_TRANS is a cell-based, multiplexed-readout assay that uses HepG2, a human liver cell line, with measurements taken at 24 hours after chemical dosing in a 24-well plate.ATG_M_06_TRANS is one of 30 assay component(s) measured or calculated from the ATG_TRANS assay. It is designed to make measurements of mRNA induction, a form of inducible reporter, as detected with fluorescence intensity signals by Reverse transcription polymerase chain reaction (RT-PCR) and Capillary electrophoresis technology.Data from the assay component ATG_M_06_TRANS was analyzed into 1 assay endpoint. This assay endpoint, ATG_M_06_TRANS, was analyzed in the positive analysis fitting direction relative to DMSO as the negative control and baseline of activity. Using a type of inducible reporter, measures of mRNA for gain-of-signal activity can be used to understand the background control at the transcription factor-level as they relate to the gene . Furthermore, this assay endpoint can be referred to as a secondary readout, because this assay has produced multiple assay endpoints where this one serves a background control function. To generalize the intended target to other relatable targets, this assay endpoint is annotated to the background measurement intended target family, where the subfamily is internal marker.
Human liver HepG2 cells are transiently transfected with multiple reporter transcription units (MRTUs) in 6-well plates using FuGene 6 reagent (Roche; 3 ml FuGene/1 mg DNA). The MRTU constructs are regulated by a cis-regulating element (promoter). […] A major difference between the CIS and TRANS system is that in CIS activities of endogenous TFs are measured, whereas the TRANS assay evaluates changes in activities of exogenous, chimeric NR-Gal4 proteins. […] At the end of 24 hour incubation, total RNA was isolated using TriZol reagent (Invitrogen). The isolated RNA is then reverse-transcribed using oligo(dT) primer and Mo-MLV reverse transcriptase (Invitrogen) with DNAse I (Ambion) treatment for 30 min. The one-tenth of the produced cDNA was amplified by PCR using Taq DNA polymerase (Invitrogen) and two reporter sequence-specific primers. The PCR products were fluorescently labeled by primer extension with 6-arboxyfluorescein (6-FAM) 5'-labeled reporter sequence-specific primer (2 min at 95 C, 20 s at 68 C and 10 min at 72 C) and these products were digested with 5U of HpaI (New England Biolabs) for 2h at 37 C. The fragments were purified using Qiaquick PCR columns (Qiagen), analyzed on an ABI 3130xL genetic analyzer (Applied Biosystems) with peak positions identified by using a set of X-rhodamine (ROX)-labeled MapMarker1000 molecular weight standards (BioVentures). The raw capillary electrophoresis data was processed using Attagraph software (Attagene).

outcome, inactive:
CC(O)CC(C)(C)O (stereo not given)
O=C(O)Cn1c(=O)n(Cc2ccc(Br)cc2F)c(=O)c2ccc(Cl)cc21
COc1cc(C(=O)NC2CCN(C)CC2)ccc1Nc1ncc2c(n1)N(C1CCCC1)CC(F)(F)C(=O)N2C
CCO[Si](CCCNC(N)=O)(OCC)OCC
O=c1c(-c2ccc(O)cc2)coc2cc(O)cc(O)c12
Clc1cc(Cl)c2c(c1)N=C1CCCCCN1C2
O=C(OCCCCCCOC(=O)c1ccccc1)c1ccccc1
CN(C[C@@H](CC[N+]12CCC(C3CCCCC3)(CC1)CC2)c1ccc(Cl)c(Cl)c1)C(=O)c1cc(C(F)(F)F)cc(C(F)(F)F)c1
Cc1cccc2ccccc12
c1ccc2n[nH]nc2c1
O=C(O)c1ccccc1C(=O)OCc1ccccc1
CCCCCCCCCC(=O)O
Cc1ncc(CO)c(CO)c1O
CC(C)(c1cc(Br)c(O)c(Br)c1)c1cc(Br)c(O)c(Br)c1
CCCCOC(=O)CC(CC(=O)OCCCC)(OC(C)=O)C(=O)OCCCC
CC[C@@H]1C[C@H](N(Cc2cc(C(F)(F)F)cc(C(F)(F)F)c2)C(C)=O)c2cc(C(F)(F)F)ccc2N1C(=O)OC(C)C
CCCCCCCCOC(=O)c1cc(O)c(O)c(O)c1
CN(C)C(=O)C1(N2CCCCC2)CCN(CC[C@@]2(c3ccc(Cl)c(Cl)c3)CN(C(=O)c3ccccc3)CCO2)CC1
CCN(CC)C(=O)c1cc(S(=O)(=O)Cc2ccccc2)c(N2CCC(c3ccccc3)CC2)cc1N(CC)CCN(C)C
CCN(Cc1cccc(S(=O)(=O)O)c1)c1ccc(C(=C2C=CC(=[N+](CC)Cc3cccc(S(=O)(=O)O)c3)C=C2)c2ccccc2S(=O)(=O)[O-])cc1
CCCCCCCCCCCCO
CC[C@H](NC(=O)c1cc(F)ccc1NS(=O)(=O)c1cccc2cccnc12)c1ccccc1
Clc1ccccc1C(c1ccccc1)(c1ccccc1)n1ccnc1
CCCOC(=O)c1cc(O)c(O)c(O)c1
CC1(C)NC(=O)N(c2ccc([N+](=O)[O-])c(C(F)(F)F)c2)C1=O
NCc1cccc(C2CCN(C(=O)c3ccc(C#Cc4ccccc4F)o3)CC2)c1
O=C(O)Cc1cc(I)c(Oc2ccc(O)c(I)c2)c(I)c1
Cc1ccc2oc(CN(Cc3ccccc3)C(=O)Nc3c(F)cc(F)cc3F)c(-c3ccc(Cl)cc3)c2c1
CCCCCCCC[Si](OCC)(OCC)OCC
Cc1ccc(C(C)C)cc1
Cc1c2ccccc2c(C)c2c1ccc1ccccc12
C[C@]12CC[C@@H]3c4ccc(O)cc4CC[C@H]3[C@@H]1CC[C@H]2O
O=C=NCCCCCCN=C=O
O=C1CCC(C2CCCCC2)CC1
O=C1O[C@H]([C@@H](O)CO)C(O)=C1O
O=C(Nc1ccc(Cl)cc1)Nc1ccc(Cl)c(Cl)c1
CO[C@H]1/C=C/O[C@@]2(C)Oc3c(C)c(O)c4c(O)c(c(/C=N/N5CCN(C)CC5)c(O)c4c3C2=O)NC(=O)/C(C)=C\C=C\[C@H](C)[C@H](O)[C@@H](C)[C@@H](O)[C@@H](C)[C@H](OC(C)=O)[C@@H]1C
CCOC(=O)O[C@H](C)OC(=O)c1ccc2c(c1)cc(C(=O)NC1CCN(C(C)C)CC1)n2Cc1cc(-c2ccc(Cl)s2)on1
CCCCOC(=O)c1ccc(O)cc1
O=C(O)c1ccccc1-n1cc(C(=O)O)c(=O)c2cc(Nc3c(F)cc(F)cc3Cl)c(Cl)cc21
